Among all 58,000 compounds or so, about 3,400 (5.9%) were called active. The sample as a whole holds a higher share of actives than the screen did. Values without a mark were called inactive.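 Rule for the calls: active = luminescence count or its row- and column-corrected plate score outside the 99.7% band of the plate's sample wells, on either side; inactive = the rest.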
target: D(1A) dopamine receptor (Homo sapiens) (UniProt P21728); test: D1 CRE-luciferase signal change, two-sided – cell-based, HEK293 D1, dopamine EC30, D1 allosteric modulator project, primary screen (AID 641); details: dopamine EC30 potentiation, at 10 µM, actives deviate in either direction
Sequence (P21728 whole entry, looked up): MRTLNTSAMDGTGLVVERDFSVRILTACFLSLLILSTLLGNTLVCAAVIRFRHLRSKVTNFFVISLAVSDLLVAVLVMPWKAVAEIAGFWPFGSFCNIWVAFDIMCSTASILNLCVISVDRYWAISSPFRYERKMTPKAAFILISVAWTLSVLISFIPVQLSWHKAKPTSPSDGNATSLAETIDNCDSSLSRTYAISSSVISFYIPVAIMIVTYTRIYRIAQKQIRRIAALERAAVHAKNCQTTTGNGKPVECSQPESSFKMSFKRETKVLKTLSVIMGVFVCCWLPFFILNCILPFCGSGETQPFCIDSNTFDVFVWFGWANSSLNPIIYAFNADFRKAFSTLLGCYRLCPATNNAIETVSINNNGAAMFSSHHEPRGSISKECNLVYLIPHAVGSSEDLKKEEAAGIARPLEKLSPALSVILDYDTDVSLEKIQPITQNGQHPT

| Compound | B-score |
| --- | --- |
| CC/C(=N\O)C(C)(C)/[N+]([O-])=C/c1ccc(Br)cc1 | 0.458 |
| CCOC(=O)c1ccc(N2C(=O)CC(N3CCC(C(=O)OCC)CC3)C2=O)cc1 (stereo not drawn) | -0.257 |
| N#CCCN1CCN(S(=O)(=O)c2ccc(S(=O)(=O)NC3CC3)cc2)CC1 | -0.0246 |
| CC1CCCN(C(=O)c2ccc3c(c2)C(=O)N(CCC2=CCCCC2)C3=O)C1 (stereo not drawn) | -0.192 |
| Cc1cccc(NC(=O)C2CCN(S(=O)(=O)c3cccc4cccnc34)CC2)c1 | -1.64 |
| Cn1c(=NC(=O)C2CC2)sc2cc(F)cc(F)c21 | 1.19 |
| CCC1(C)Cc2c(sc3nc4n(c(=O)c23)CCCS4)CO1 (stereo not drawn) | 2.42 (active) |
| O=C(CSc1nnnn1C1CCCC1)Nc1ccc2c(c1)OCCO2 | -0.309 |
| CCOCC(=O)NCc1ccc2c(c1)cc(C)n2C | 0.132 |
| CCc1nc2ccccc2n(CCOCCOCCn2c(=O)c(CC)nc3ccccc32)c1=O | 2.08 |
| CC(C)CNS(=O)(=O)c1ccc(OCC(=O)Nc2ccc3c(c2)OCO3)c(Cl)c1 | 0.525 |
| COc1ccc(N(CC(=O)NC2CCCCCCC2)S(=O)(=O)c2c(C)nn(C)c2C)cc1 | -0.289 |
| CCn1cc(C(=O)NCC2COc3ccccc3O2)c2cc(OC)c(OC)cc2c1=O (stereo not drawn) | 5.22 (active) |
| CC(C)C1C2=C(CC(C)(C)CC2=O)ON1c1ccccc1 (stereo not drawn) | 6.74 (active) |
| Oc1ccc(Cl)cc1/C=N/c1nc2ccccc2[nH]1 | 1.49 |
| COC(=O)c1ccc(OC(=O)c2nn(C)cc2Cl)c(OC)c1 | -3.71 (active) |
| O=C(c1cccs1)N(C(=O)c1cccs1)c1ccccn1 | -0.339 |
| CCOc1cc(-c2nc3cc(C)ccn3c2NCC2CCCO2)ccc1O (stereo not drawn) | -0.604 |
| CNC(=O)CN1C(=O)c2ccccc2S1(=O)=O | 0.686 |
| CCOC(=O)c1c(-c2ccc(C)cc2C)csc1NC(=O)CSc1nnnn1C | 0.507 |
| O=C(OCc1ccccc1F)c1ccc2c(c1)OCCO2 | 0.452 |
| COc1ccc(-c2noc(COc3ccc(Cl)c(C)c3)n2)cc1 | -0.505 |
| CCOC(=O)N1CCC(NC(=O)CCc2cn(C)c3ccccc23)CC1 | 2.11 |
| COc1ccc(N=Cc2c(O)[nH]c3ccccc23)cc1OC | -2.18 (active) |
| CN1c2ccccc2-c2nc3ccccc3n2C1c1ccco1 (stereo not drawn) | -2.57 |

| Compound | B-score |
| --- | --- |
| Cc1nc2ccccc2c2oc(C(=O)NCC3CCCO3)cc12 (stereo not drawn) | 1.81 |
| C/C(O)=C\c1nc(=O)c2c(C)cc(C)nc2n1-c1ccccc1 | 0.549 |
| COCCn1nnnc1C(c1cc2ccc(OC)cc2[nH]c1=O)N1CCc2ccccc2C1 (stereo not drawn) | -0.278 |
| CCNc1nc(NCC)nc(N(C)n2cnnc2)n1 | 6.74 (active) |
| CNC(=O)c1c(NC(=O)c2ccc(S(=O)(=O)N3CCOCC3)cc2)sc2c1CCC2 | 0.787 |
| Cc1nc2sc(C(c3ccco3)N3CCC4(CC3)OCCO4)c(O)n2n1 (stereo not drawn) | -0.00625 |
| O=C(c1ccco1)N1CCN=C1SCc1cccc(Cl)c1 | 6.32 (active) |
| CCOC(=O)N1CCN(Cc2nc3c(c(=O)n(C)c(=O)n3C)n2Cc2ccccc2)CC1 | -0.0843 |
| CCN(CC)CCN1C(=O)C(=O)/C(=C(/O)c2ccc(OC)c(OC)c2)C1c1ccccn1 (stereo not drawn) | -0.322 |
| COc1cc(NC(=O)N2CCOCC2)cc(OC)c1 | 4.92 (active) |
| CCCS(=O)(=O)N1CCC(C(=O)NCCc2ccc(OC)c(OC)c2)CC1 | 1.44 (active) |
| COc1ccc(NC(=O)CN2CCN(S(=O)(=O)c3ccc(F)cc3)CC2)cc1Cl | 0.0874 |
| O=C(CSc1nnc2ccccn12)c1ccccc1 | -0.291 |
| CN1C(=O)c2ccc(NC(=O)c3c(F)c(F)c(F)c(F)c3F)cc2C1=O | 0.371 |
| Cc1cc(C)nc(-n2nc(C)cc2NC(=O)c2ccc(Br)o2)n1 | 6.02 (active) |
| Cc1nc(SC(C)C)[nH]c(=O)c1Cc1ccccc1 | 0.348 |
| C/C(Cl)=C\Cn1c(Nc2cccc(C)c2)nc2c1c(=O)n(C)c(=O)n2C | 13.2 (active) |
| O/N=C(\c1ccc2c(c1)OCCO2)C1CCCCC1 | 8.96 (active) |
| COc1ccc(CCN(C)CCN2C(=O)c3ccccc3C2=O)cc1OC | 0.821 |
| CCOc1ccccc1/C=c1\sc2nc(-c3ccco3)nn2c1=O | -0.399 |
| CCCCNc1nc2ccccc2nc1NS(=O)(=O)c1cccs1 | 19.3 (active) |
| Cc1nc2c(-c3ccc(F)cc3)c(C)nn2c(C)c1CCC(=O)N1CCN(c2ccccn2)CC1 | -0.178 |
| CCOC(=O)N1CCN(C(=O)c2cnc3n(c2=O)CCS3)CC1 | 0.461 |
| NC(=O)c1ccsc1NC(=O)c1ccco1 | 0.317 |
| CCOc1ccc(OCC)c(NC(=O)C(NS(=O)(=O)c2ccc3c(c2)oc(=O)n3C)C(C)C)c1 (stereo not drawn) | -0.175 |

| Compound | B-score |
| --- | --- |
| OC(COc1cccc(OCC(O)CN2CCCC2)c1)CN1CCCC1 (stereo not drawn) | -0.368 |
| CCc1ccccc1NC(=O)c1cccs1 | -0.318 |
| CCn1nc(NC(=O)c2ccco2)c2cc3ccc(C)cc3nc21 | 0.36 |
| COC(=O)c1sc(NC(=O)c2ccc(OC)cc2OC)nc1C | -2.64 (active) |
| O=C(C1CCN(CC2CCCCC2)CC1)N1CCCC1 | 0.0452 |
| O=C(c1cccc(C(=O)N2CCc3ccccc32)n1)N1CCc2ccccc21 | 0.928 |
| COc1cc(N=Cc2c(O)[nH]c3ccccc23)cc(OC)c1OC | -1.15 |
| N#CCCN1CCN(S(=O)(=O)c2ccc(S(=O)(=O)N3CCCC3)cc2)CC1 | 0.478 |
| Cc1cc(C)c(S(=O)(=O)NCCCN2CCOCC2)cc1Br | 0.0527 |
| COc1cccc(NC(=O)C2CCCN2C(=O)OCc2ccccc2)c1 (stereo not drawn) | 0.12 |
| O=C1c2cccc3cccc(c23)N1CN1CCN(c2ccccn2)CC1 | -2.84 |
| CN(Cc1ccccc1)c1nc2c(c(=O)[nH]c(=O)n2C)n1CCSc1nc2ccccc2[nH]1 | 1.93 |
| COc1ccc(N2CCN(C(c3cc4ccc(C)cc4[nH]c3=O)c3nnnn3C3CCCC3)CC2)cc1 (stereo not drawn) | 0.0349 |
| O=C(C1CC1)N1CCN=C1SCc1ccc(Cl)cc1 | 0.0469 |
| CC(NC(=O)CN1CCN(Cc2ccc(Cl)cc2)C1=O)c1ccc2c(c1)OCCO2 (stereo not drawn) | -0.383 |
| COc1cccc(NC(=O)CN(C)S(=O)(=O)c2ccc(C)cc2)c1 | -0.881 |
| COc1ccc(C(=O)Cn2nnc(-c3ccc(N4CCOCC4)cc3)n2)cc1OC | 0.758 |
| CCOc1ccccc1C1CC(c2ccccc2)Nc2nc(N)nn21 (stereo not drawn) | 5.88 (active) |
| O=C1CCCC2=C1C(c1cccs1)n1nc(SCc3ccccc3)nc1N2 (stereo not drawn) | 0.252 |
| CC(=O)Nc1ccc(S(=O)(=O)N2CCC(N(C)CCC(C)C)CC2)cc1 | -0.0927 |
| CS(=O)(=O)NCc1ccc(C(=O)NCc2ccccc2)cc1 | 0.452 |
| CC(CNC(=O)c1ccc(Br)o1)NC(=O)c1ccc(Br)o1 (stereo not drawn) | -0.012 |
| Cn1c(=O)[nH]c(=O)c2c1nc(N1CCN(CCO)CC1)n2CCSc1nc2ccccc2s1 | 0.525 |
| COc1ncnc2sc3c(c12)CCCC3 | 5.43 (active) |
| COc1ccc(NC(=O)c2cccc(NC(=O)c3ccco3)c2)c(OC)c1 | -0.0282 |

| Compound | B-score |
| --- | --- |
| COC(CCN(C)C)(c1ccccc1)c1ccccc1 | -0.765 |
| CC(=O)c1ccc(Oc2cc(C)nc(-n3nc(C)cc3C)n2)cc1 | 11.6 (active) |
| COc1ccc(S(=O)(=O)N(C)CC(=O)Nc2ccc3c(c2)OCCO3)cc1OC | 3.86 (active) |
| COc1ccc(CCNC(=O)CCCCn2c(=O)[nH]c3ccccc3c2=O)cc1OC | 0.358 |
| COC(=O)c1nc(NC(=O)c2ccc(Cl)cc2)n[nH]1 | -0.0452 |
| Cc1cc(C)c2c(n1)nn1c(-n3ccnc3)cc(C)nc21 | 5.98 (active) |
| CC1CCc2c(sc3c2C2=NS(=O)(=O)CCN2C=N3)C1 (stereo not drawn) | 1.19 |
| COc1ccc(N2C(=O)C3CCCN3C2c2cc(OC)c(OC)cc2OC)cc1 (stereo not drawn) | 0.17 |
| C#CCN1C(=O)C(O)(CC(=O)c2cc(OC)ccc2OC)c2ccccc21 (stereo not drawn) | 0.733 |
| COc1ccc(OC)c2c1sc(=NC(=O)CN1C(=O)CCC1=O)n2C | 2.86 |
| O=C(Nc1nc(-c2ccc3c(c2)OCO3)cs1)c1ccncc1 | -3.4 (active) |
| Cc1ccccc1C(=O)Nc1cccc(-c2nnc(SCC(=O)O)n2C)c1 | -0.574 |
| O=C(CN1CCN(CC(=O)Nc2ccc3c(c2)OCO3)CC1)Nc1ccc(F)cc1 | -0.0409 |
| CC1=C2C(=O)OC(c3ccoc3)C2(C)CCC1 (stereo not drawn) | -0.874 |
| CC(C)(C)NC(=O)c1cc(NC(=O)c2ccco2)cc(NC(=O)c2ccco2)c1 | -0.752 |
| COC(=O)c1ccc(NC(=O)CSc2nnc(Cc3cccn3C)n2-c2ccc(F)cc2)cc1 | -0.00937 |
| CCOc1ccc(Cn2nnc(C(=O)NCc3ccccc3)c2N)cc1 | 0.835 |
| COc1ccc(CCNS(=O)(=O)c2ccc(F)cc2)cc1OC | 3.09 |
| COc1ccc(C(=O)N2CCC(C(=O)Nc3cccc(C)c3)CC2)cc1OC | -0.521 |
| COc1ccccc1N1CCN(Cc2ccc(OC)c3ccccc23)CC1 | -0.325 |
| CCOC(=O)c1sc(NC(=O)CSc2ncccn2)c(C#N)c1C | 1.81 |
| COc1ccc2c(Cl)c(-c3nnco3)sc2c1 | -2.33 |
| CCCCCn1c(SCCC(C)C)nc2c1c(=O)[nH]c(=O)n2C | 0.151 |

From PubChem BioAssay AID641 (Vanderbilt High Throughput Screening Facility, 2007)
